The test system of assay [1] is Plasmodium falciparum Sir2 (PF13_0152, Sir2A). Kind of assay: pfSir2 binders on small-molecule microarrays, primary screen, biochemical, small-molecule microarray, 635 nm fluorescence (AID 1098).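 Note: score merges spot fluorescence intensity with its signal-to-noise ratio.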 The following applies: small-molecule microarray binding, fluorescence 635 nm; higher = more signal.
Assay [2] is described as follows: small-molecule microarray binders of probe aDKK1, primary screen, biochemical, biotinylated probe, 635/667 nm fluorescence (AID 1099).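 Note: score merges 667nm spot fluorescence with signal to noise across triplicate slides; reference of the scale not given here.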 Conditions: higher = more signal.
Assay [3] can be described thus: small-molecule microarray binders of probe aCHRDL2, primary screen, biochemical, biotinylated probe, 635/667 nm fluorescence (AID 1100). The following applies: higher = more signal.
A short description of assay [4]: splicing luciferase reporter signal modulators, primary screen, spliceosome inhibition project, cell-based, HEK293, splice +/- reporter (AID 1101).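 Note: HEK293 cells carrying a splicing-competent luciferase reporter gene; test concentration not given here.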 The following applies: luminescence, 24 h, higher = more signal, called active from +8 up or from −8 down.
Assay [5] concerns the target Fibroblast growth factor 10 (Homo sapiens) (UniProt O15520). Kind of assay: FGF10 binders on small-molecule microarrays, primary screen, biochemical, small-molecule microarray, 635 nm fluorescence (AID 1102). Conditions: FGF10 binding, fluorescence 635 nm, higher = more signal.
Assay [6] has as its system glycogen synthase kinase-3 (GSK3A per assay name; protocol says GSK3B). Description: GSK3 binders on small-molecule microarrays, primary screen, biochemical, small-molecule microarray, 635 nm fluorescence, GSK3A (AID 1103). Note: the record names both GSK3A and GSK3B. The following applies: small-molecule microarray binding, fluorescence 635 nm; higher = more signal.
In assay [7] the target is Epidermal growth factor receptor (Homo sapiens) (UniProt P00533). Description: EGFR binders on small-molecule microarrays, primary screen, biochemical, small-molecule microarray, 635 nm fluorescence (AID 1104).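 Note: score merges 667 nm emission intensity with spot signal to noise over triplicate slides.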 The following applies: EGFR binding, higher = more signal.
Assay [8] has as its target Follistatin-related protein 3 (Homo sapiens) (UniProt O95633). Description: FSTL3 binders on small-molecule microarrays, primary screen, biochemical, small-molecule microarray, 635 nm fluorescence (AID 1105).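 Note: score merges emission near 667 nm and signal to noise per printed spot across three slides.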 The following applies: FSTL3 binding, higher = more signal.
In assay [9] the target is Dickkopf-related protein 1 (Homo sapiens) (UniProt O94907). Description: DKK1 binders on small-molecule microarrays, primary screen, biochemical, small-molecule microarray, 635 nm fluorescence scan (AID 1106).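 Note: score merges emission near 667 nm with signal to noise over three replicate slides.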 Conditions: DKK1 binding, higher = more signal.
For assay [10], the system named is Inhibin beta A chain (activin A). Kind of assay: INHBA (activin A) binders on microarrays, primary screen, biochemical, small-molecule microarray, 635 nm fluorescence scan (AID 1107).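 Note: mouse activin A protein probed at 4.33 µg/mL on printed slides; score merges bound-protein fluorescence near 667 nm with spot signal-to-noise.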 The following applies: small-molecule microarray binding, higher = more signal.

Activity calls are given as the source filed them.

Dickkopf-related protein 1 (Homo sapiens), sequence (O94907 whole entry, looked up): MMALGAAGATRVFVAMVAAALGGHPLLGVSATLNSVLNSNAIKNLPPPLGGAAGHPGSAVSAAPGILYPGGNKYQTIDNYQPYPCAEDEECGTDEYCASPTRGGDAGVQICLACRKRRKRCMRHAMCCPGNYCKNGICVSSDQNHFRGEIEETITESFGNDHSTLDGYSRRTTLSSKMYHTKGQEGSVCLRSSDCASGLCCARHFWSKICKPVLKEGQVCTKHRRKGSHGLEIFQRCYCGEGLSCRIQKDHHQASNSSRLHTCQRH
Epidermal growth factor receptor (Homo sapiens), sequence (P00533 whole entry, looked up): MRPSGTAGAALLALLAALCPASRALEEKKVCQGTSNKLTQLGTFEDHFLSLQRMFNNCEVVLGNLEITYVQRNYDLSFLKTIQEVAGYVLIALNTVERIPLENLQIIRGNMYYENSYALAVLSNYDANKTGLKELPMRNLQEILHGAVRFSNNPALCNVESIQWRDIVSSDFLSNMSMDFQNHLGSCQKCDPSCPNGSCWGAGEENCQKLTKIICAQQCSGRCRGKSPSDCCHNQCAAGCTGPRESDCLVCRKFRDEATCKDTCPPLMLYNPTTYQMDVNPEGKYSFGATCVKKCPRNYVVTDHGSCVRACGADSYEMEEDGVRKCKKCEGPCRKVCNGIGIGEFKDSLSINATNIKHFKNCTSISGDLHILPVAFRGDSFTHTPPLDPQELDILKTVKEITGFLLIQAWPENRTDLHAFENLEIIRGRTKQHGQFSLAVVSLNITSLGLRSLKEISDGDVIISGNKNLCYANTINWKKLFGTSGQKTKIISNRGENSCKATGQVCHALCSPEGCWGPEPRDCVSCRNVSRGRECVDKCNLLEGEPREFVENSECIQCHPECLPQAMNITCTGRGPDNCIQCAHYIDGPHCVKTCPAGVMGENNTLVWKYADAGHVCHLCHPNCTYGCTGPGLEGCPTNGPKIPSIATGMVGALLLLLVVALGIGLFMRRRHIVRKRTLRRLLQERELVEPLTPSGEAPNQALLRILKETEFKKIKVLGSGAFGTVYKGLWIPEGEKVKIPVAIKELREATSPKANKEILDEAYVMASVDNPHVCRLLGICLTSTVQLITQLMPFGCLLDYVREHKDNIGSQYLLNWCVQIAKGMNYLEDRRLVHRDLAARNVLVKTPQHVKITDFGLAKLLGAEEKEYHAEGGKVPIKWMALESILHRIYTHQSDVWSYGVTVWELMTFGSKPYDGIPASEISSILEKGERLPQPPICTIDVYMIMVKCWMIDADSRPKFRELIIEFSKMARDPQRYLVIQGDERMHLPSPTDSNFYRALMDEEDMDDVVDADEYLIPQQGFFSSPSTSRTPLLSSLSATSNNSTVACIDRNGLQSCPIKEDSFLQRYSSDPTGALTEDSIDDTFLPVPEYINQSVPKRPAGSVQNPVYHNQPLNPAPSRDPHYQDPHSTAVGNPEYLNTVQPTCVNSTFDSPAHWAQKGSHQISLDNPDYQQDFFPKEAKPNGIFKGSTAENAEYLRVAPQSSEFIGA
Fibroblast growth factor 10 (Homo sapiens), sequence (O15520 whole entry, looked up): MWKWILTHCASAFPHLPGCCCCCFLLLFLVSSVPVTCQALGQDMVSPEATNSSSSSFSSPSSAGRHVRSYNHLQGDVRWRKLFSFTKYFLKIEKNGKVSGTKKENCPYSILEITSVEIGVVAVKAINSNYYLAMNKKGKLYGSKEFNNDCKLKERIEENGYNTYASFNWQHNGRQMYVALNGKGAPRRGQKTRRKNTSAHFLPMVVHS
Follistatin-related protein 3 (Homo sapiens), sequence (O95633 whole entry, looked up): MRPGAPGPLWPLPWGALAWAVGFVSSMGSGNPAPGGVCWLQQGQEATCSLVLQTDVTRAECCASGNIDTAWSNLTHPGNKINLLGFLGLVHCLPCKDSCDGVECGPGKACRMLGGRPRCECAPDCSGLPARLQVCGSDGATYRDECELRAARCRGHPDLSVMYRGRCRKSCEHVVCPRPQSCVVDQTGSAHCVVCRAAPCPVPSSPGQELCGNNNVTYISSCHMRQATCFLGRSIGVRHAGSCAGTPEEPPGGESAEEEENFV

With `[N-]=[N+]=NCc1ccccc1C[C@]1(C(=O)NCCN2CCOCC2)N=C(c2ccc(OCCCO)cc2)O[C@H]1c1ccccc1`, the composite z-score in assay [1] was 1.69; in [2], 0.103; in assay [3], 0.826; in assay [5] it was 1.04; in [6] it was 1.28; in assay [7], -0.329. Moreover, the composite z-score in [8] was 0.0637; in assay [9] it was -0.781; in [10], 0.527. Further, in assay [4], the z-score was -0.326 (inactive).
As to `Cc1ccc(S[C@]2(C(=O)NCc3ccccc3)CC(=O)N(C3Cc4ccccc4C3)[C@@H]2c2ccc(CO)cc2I)cc1`, the composite z-score is 0.976 in assay [1]; 0.699 in assay [2]; 0.995 in assay [3]; -0.699 in assay [5]; -0.488 in assay [6]; -0.807 in assay [7]. The composite z-score was -0.645 in assay [8], -1.13 in assay [9] and 0.889 in assay [10]. The z-score in assay [4] was -1.83 (inactive).
In the case of `CC(=O)NCCCC[C@@H]1NC(=O)[C@H]2C[C@@H](C(=O)NCCCCCN)[C@@H](c3cccc(OCCO)c3)N2C1=O`, the composite z-score was 0.878 in assay [1]; -0.0159 in assay [2]; 0.366 in [3]; 0.757 in assay [5]; 0.4 in assay [6]; 0.103 in assay [7]. The composite z-score in [8] was 0.0957; in [9], 0.142; in assay [10], 0.602. For the same molecule, in assay [4], the z-score is -1.77 (inactive).
As to `COc1ccc(C(=O)Nc2ccc(CN3C(=O)[C@@]4(O[C@@H](CC(=O)N5Cc6ccccc6C[C@H]5CO)[C@H]([Si](C)(C)c5ccc(OC)cc5)[C@H]4C)c4ccccc43)cc2)cc1`, the composite z-score was 1.33 in assay [1]; -0.351 in assay [2]; -0.342 in assay [3]; 1.01 in assay [5]; 0.81 in assay [6]; 1.05 in assay [7]. Besides, the values for the composite z-score in assay [8], in assay [9] and in assay [10] were 1.19, 0.628 and 0.673, respectively. The z-score in assay [4] was -1.29 (inactive).
Turning to `CC(C)=CCCC(C)=CC(O)C1C=CC2C(=O)N(c3ccccc3)C(=O)C2N1Nc1ccc([N+](=O)[O-])cc1` (stereo not given), the composite z-score in assay [1] was 1.29; in assay [2] it was -0.0499; in assay [3] it was 0.77; in [5], 0.74; in assay [6] it was 1.34; in assay [7], 0.0387. Further, the composite z-score was 0.996 in [8], -0.4 in [9] and 0.387 in assay [10]. Also, in assay [4], the z-score was 0.644 (inactive).
For the molecule `O=C1C[C@@](C(=O)O)(c2ccc([N+](=O)[O-])cc2)[C@@H](c2ccc(CO)cc2)N1CC12CC3CC(CC(C3)C1)C2`, the composite z-score is 1.23 in [1]; 0.28 in [2]; 0.771 in assay [3]; 1.18 in assay [5]; 0.386 in assay [6]; 0.259 in [7]. Moreover, the values for the composite z-score in assay [8], in assay [9] and in assay [10] were 0.554, -0.148 and 0.532, respectively. The z-score in assay [4] was 0.66 (inactive).
`Cc1ccc(F)cc1S(=O)(=O)N[C@@H]1CCN(C(=O)c2ccc(OC(C)C)cc2)C1`: the composite z-score was 0.416 in assay [1]; -0.274 in assay [2]; -0.734 in assay [3]; 0.969 in [5]; 1 in assay [6]; 0.5 in assay [7]. Moreover, the composite z-score was found to be 1.34 in assay [8], 0.463 in assay [9] and 0.0062 in assay [10]. Also, the z-score in [4] is -0.0035 (inactive).
For `NC(=O)NCC#Cc1ccc2c(c1)[C@]1(C(=O)N2)[C@H](c2ccc(OCCO)cc2)N2[C@H](c3ccccc3)[C@H](c3ccccc3)OC(=O)[C@H]2[C@@H]1C(=O)N1CCCCCCC1`, the composite z-score was 1.72 in [1]; 2.51 in assay [2]; 1.17 in assay [3]; 1.5 in assay [5]; 1.27 in assay [6]; 1.71 in [7]. For the same molecule, the values for the composite z-score in [8], in [9] and in [10] were 1.64, 2.25 and 1.5, respectively. Also, in [4], the z-score is 0.238 (inactive).
Consider `COC(=O)[C@]1(Cc2ccccc2CN=[N+]=[N-])N=C(c2ccc(OCCCO)cc2)O[C@@H]1c1ccccc1`, for which the composite z-score in assay [1] is 1.15; in [2], -0.0032; in assay [3], 0.987; in [5] it was -1.34; in assay [6] it was -1.08; in assay [7], -1.46. For the same molecule, the composite z-score in assay [8] is -0.869; in assay [9] it was -1; in assay [10], 0.53. Besides, the z-score in [4] was -2.04 (inactive).
For the molecule `C=CCC(OC(C)=O)[C@@H]1[C@@H](N(Cc2ccc(-c3ccccc3)cc2)C(=O)Cc2ccc(OC)cc2)c2cc(OCCCO)ccc2N1C(=O)c1ccc(-c2ccccc2)cc1` (stereo not given in full), the composite z-score is -0.0063 in assay [1]; 0.073 in assay [2]; 0.31 in assay [3]; -0.0097 in assay [5]; -0.15 in assay [6]; -0.332 in [7]. The figures for the composite z-score in assay [8], in [9] and in assay [10] were -0.0062, -0.18 and 1.22, respectively. The z-score in assay [4] is -0.757 (inactive).
Turning to `C=CC[C@@]1(C(=O)NCC(O)CO)N=C(c2ccc(OCCCO)cc2)O[C@@H]1c1ccccc1` (stereo not given in full), the composite z-score in assay [1] was 1.46; in assay [2], 1.24; in assay [3], 1.34; in [5], 1.47; in assay [6], 0.0168; in assay [7], -0.829. In addition, the composite z-score in assay [8] is -0.29; in assay [9] it was -0.135; in assay [10] it was 0.505. For the same molecule, in assay [4], the z-score is -0.195 (inactive).
Regarding `C[N+](C)(C)CCCC[C@@H]1NC(=O)[C@@H]2C[C@H](C(=O)NCCCCCNC(=O)CS)[C@H](c3cccc(OCCO)c3)N2C1=O`, the composite z-score in assay [1] was 1.71; in [2], -0.14; in assay [3], -0.149; in [5] it was 0.545; in [6] it was 0.23; in assay [7], 0.0868. Besides, the values for the composite z-score in assay [8], in assay [9] and in assay [10] were -0.19, 0.585 and -0.003, respectively. In addition, the z-score in assay [4] was 0.241 (inactive).
As to `CCOC(=O)C1=CC[C@@H](c2ccc(N(CC)CC)cc2)N(S(=O)(=O)c2ccc(C)cc2)[C@H]1c1ccc([N+](=O)[O-])cc1`, the composite z-score is 0.468 in assay [1]; 0.592 in assay [2]; 1.33 in assay [3]; -0.69 in assay [5]; -1.04 in [6]; -1.17 in assay [7]. In addition, the composite z-score in assay [8] is -0.966; in assay [9], -1.59; in [10] it was 1.04. In addition, the z-score in assay [4] was -1.26 (inactive).
On to `CC(C)(C)OC(=O)CC[C@@]1(C(=O)N2CCCCC2)N=C(c2ccc(OCCCO)cc2)O[C@@H]1c1ccccc1N=[N+]=[N-]`, for which the composite z-score in [1] came to 1.13; in assay [2], 0.977; in assay [3], 0.964; in assay [5], 1.19; in assay [6], 1.3; in assay [7], 0.32. Besides, the results for the composite z-score in assay [8], in [9] and in assay [10] were 1.1, -0.139 and 0.899, respectively. Besides, in [4], the z-score was -0.405 (inactive).
Turning to `CC[C@@H]1[C@@H]2C3C(=O)N(CC)C(=O)C3CC(=O)[C@@H]2[C@H](c2ccc(C)cc2)N1S(=O)(=O)c1ccc(C)cc1` (stereo not given in full), the composite z-score was found to be 0.426 in [1]; 0.384 in [2]; 0.246 in [3]; 0.859 in [5]; 1.31 in assay [6]; 0.174 in assay [7]. Besides, the composite z-score was found to be 0.748 in [8], 0.238 in [9] and 0.241 in assay [10]. Further, the z-score in [4] is -1.52 (inactive).
Take `O=C(O)[C@@]1(Cc2ccccc2)COC(c2ccc(OCCCO)cc2)=N1`: the composite z-score is 1.01 in assay [1]; 0.413 in assay [2]; 0.988 in [3]; -0.38 in [5]; -0.835 in [6]; -0.645 in assay [7]. Further, the results for the composite z-score in [8], in assay [9] and in assay [10] were -1.14, -0.91 and 0.53, respectively. Also, the z-score in assay [4] was 0.483 (inactive).
